Compound activity as filed in PubChem.
An excerpt weighted towards active compounds, which were near 1.3% of everything screened.
S1P2 ag – agonists of human S1P2 receptor; O95136; S1P2-expressing cell line, agonist reporter read-out; activation, % at 4.5 µM; 97,000 compounds, 0.46% hits; AID 729; in the data active means activation above about 16%;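 further: 0% = vehicle low control and 100% = maximal reference agonist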
GALR2 blocker – blocks the human galanin receptor 2; O43603; GALR2-expressing cells, antagonist mode; inhibition, % at 4 µM; 140,000 compounds, 0.39% hits; AID 828; in the data active means inhibition above about 27%;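 further: cells stimulated with galanin 1-16 at roughly its EC80; 0% = agonist challenge control and 100% = basal control without agonist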
Target sequence (O43603 whole entry, looked up): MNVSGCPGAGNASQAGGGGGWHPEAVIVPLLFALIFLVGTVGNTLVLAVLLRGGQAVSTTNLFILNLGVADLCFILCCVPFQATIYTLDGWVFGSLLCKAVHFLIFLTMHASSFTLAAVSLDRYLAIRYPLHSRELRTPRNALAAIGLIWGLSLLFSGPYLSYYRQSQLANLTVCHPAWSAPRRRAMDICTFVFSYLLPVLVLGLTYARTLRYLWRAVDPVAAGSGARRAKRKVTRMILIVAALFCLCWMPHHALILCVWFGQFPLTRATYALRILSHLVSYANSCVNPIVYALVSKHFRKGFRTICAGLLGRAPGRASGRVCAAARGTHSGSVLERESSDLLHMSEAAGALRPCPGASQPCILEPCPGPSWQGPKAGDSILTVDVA
GALR2 agonist – activates the human galanin receptor 2. O43603. GALR2-expressing cells, agonist activation read-out. activation, % (test concentration not listed). 140,000 compounds, 0.48% hits. AID 803; in the data active means activation above about 5%, passing the limit was not always enough;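 further: 0% = vehicle buffer wells and 100% = reference agonist at full effect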
S1P2 blocker – S1P2 (human) receptor antagonism. O95136. inhibition, % at 5 µM. 97,000 compounds, 0.21% hits. AID 736. cell-based S1P2 antagonist assay, inhibition at 5 uM; in the data active means inhibition above about 45%;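 further: CRE beta-lactamase reporter cells expressing human S1P2 stimulated with S1P; 0% = agonist at EC80 alone and 100% = agonist plus reference antagonist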
F-actin modifier – cytoskeleton assembly modification; 91,000 compounds, 0.18% hits; HUVEC TNFa F-actin phalloidin imaging, high content; inhibition, % at 2 µM;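 active means inhibition above the batch mean plus 3 SD and confirmed as a hit by visual image inspection, cut at about 30% in these data, passing the limit was not always enough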
Active calls of the source: *; nt = no result given.

SMILES	S1P2 ag	GALR2 blocker	GALR2 agonist	S1P2 blocker	F-actin modifier
O=C(CSc1nnc2ccccn12)Nc1cccc(-c2nc3ccccc3s2)c1	nt	10	5.7*	nt	nt
N#C/C(=C\c1ccc(-c2ccc(C(=O)O)cc2)o1)C(=O)NCC1CCCO1 (stereo unspecified)	nt	0	-1	nt	nt
COc1ccc(N=c2oc3cc(O)ccc3cc2C(=O)NCC2CCCO2)cc1 (stereo unspecified)	18*	-26	16*	-43	-44
NC(=O)c1sc2cc(C(F)(F)F)cnc2c1-c1cccs1	0	-1	-1	-2	-4
CCOC(=O)c1c(C)[nH]c(C(=O)OC/C(O)=C(\C#N)c2nc3ccccc3[nH]2)c1C	16*	-15	-1	10	-21
CCOC(=O)N1CCN(C(=S)Nc2cc(OC)c(OC)cc2C(=O)OC)CC1	-8	-17	0	27	16
COc1ccccc1OCC(=O)OC/C(O)=C(\C#N)c1nc2ccccc2[nH]1	nt	-3	-1	nt	nt
CC(=O)c1ccn(S(=O)(=O)c2ccccc2)c1	nt	6	-1	nt	nt
Cc1ccc(NC(=O)COC(=O)c2sccc2C)cc1S(=O)(=O)N1CCOCC1	nt	1	-1	nt	nt
CCCCN1C=C(C(=O)OC)C(c2ccccc2C(F)(F)F)C(C(=O)OC)=C1	19*	-10	1	-17	-12
Cc1nn(CC(=O)Nc2ccc(C(=O)N(C)C)cc2)c(=O)c2ccccc12	-2	-11	-2	-13	34*
Cc1nc2c(-c3ccc(F)cc3)c(C)nn2c(C)c1CCC(=O)NCCN1CCOCC1	-5	1	-1	-11	-6
O=[N+]([O-])c1ccccc1S(=O)(=O)n1nnc2ccccc21	nt	3	-1	nt	nt
CCc1ccc(N2C(=O)CC(N3CCC(C(=O)OC)CC3)C2=O)cc1 (stereo unspecified)	27*	5	-2	-6	-2
COC(=O)c1cn[nH]c1NC(=S)Nc1ccccc1C	57*	-3	0	-1	26
c1ccc(-c2c3ccccc3nc3[nH]c4ccccc4c23)cc1	nt	-5	5.0*	nt	nt
O=C(/C=C/c1ccc(F)cc1)NCCc1ccc2c(c1)OCCO2	nt	-7	-1	nt	nt
COc1ccc(CNCc2ccco2)cc1OCc1ccccc1	-7	-8	-2	15	14
CCC(=O)N1CCN(c2ccc(NC(=O)c3cc4ccccc4o3)cc2Cl)CC1	-1	6	-1	51*	-9
Cc1ccc(C(C(=O)NC2CCCCC2)N2CCC3(CC2)OCCO3)cc1 (stereo unspecified)	-2	-4	-1	-2	-18
N=c1c(C(=O)NCC2CCCO2)cc2c(=O)n3ccccc3nc2n1Cc1cccnc1 (stereo unspecified)	nt	-1	5.8*	nt	nt
COc1ccc(/C=C/C(=O)c2cc(F)ccc2OC(=O)c2ccccc2)cc1OC	-3	13	5.5*	-4	-45
Cc1ccc2nc(-c3ccc(SCC(=O)Nc4nnc(C)s4)nc3)[nH]c2c1	nt	13	5.3*	nt	nt
C/C(=N/N=C1/NC(=O)CC(C(=O)Nc2ccccc2)S1)c1cccs1 (stereo unspecified)	nt	5	-1	nt	nt
CCOC(=O)C1C(=O)C=C(c2ccc(C)cc2)CC1c1cccc([N+](=O)[O-])c1 (stereo unspecified)	nt	-7	1	nt	nt
SMILES	S1P2 ag	GALR2 blocker	GALR2 agonist	S1P2 blocker	F-actin modifier
Cn1c(=O)cc(NCc2ccccc2)[nH]c1=O	nt	10	-2	nt	nt
CCCC(=O)c1ccc(N2CCC(C)CC2)c(F)c1	nt	-6	-1	nt	nt
COc1cccc(C(=O)NCC(=O)N/N=C/c2cccs2)c1	nt	0	3	nt	nt
CCCC(=O)N1CCN(c2ccc(NC(=O)c3cc4ccccc4o3)cc2Cl)CC1	-6	8	-3	76*	-7
CC(=O)Nc1ccc(S(=O)(=O)NC2(C(F)(F)F)C(=O)Nc3c2c(=O)[nH]c(=O)n3C)cc1 (stereo unspecified)	-8	-3	-2	1	34*
COc1cc(C(=O)O/N=C2/C=C(C)C(=O)C=C2C)cc(OC)c1OC	nt	-4	1	nt	nt
c1ccc(C(CN2CCOCC2)c2ccccc2)cc1	-4	-2	-1	-13	1
CSc1cc(-c2ccc(Cl)cc2)n(Cc2ccccc2)c(=O)c1C#N	-8	-3	438*	-19	nt
CCOC(=O)C1CCN(C2CC(=O)N(c3ccc(OCC)cc3)C2=O)CC1 (stereo unspecified)	-1	-3	-3	11	10
CN(C)S(=O)(=O)c1cccc(-c2nn(-c3ccccc3)cc2/C=C(\C#N)c2nc3ccccc3[nH]2)c1	nt	-7	7.3*	nt	nt
CCCCNc1cc(C)nc(NCc2ccccc2)n1	-4	24	-1	57*	2
CCOC(=O)c1cc(=O)n(Cc2ccccc2C)c2ccccc12	2	-2	-1	-19	33*
CCCCC(CC)Cn1c(N)c(C#N)c2nc3ccccc3nc21 (stereo unspecified)	50*	-15	35*	-61	5
N=c1oc2c3c4c(cc2cc1C(=O)Nc1ccccc1)CCCN4CCC3	-1	-6	1	19	43*
CCCCCCOC(=O)C(C#N)c1nc2ccccc2nc1N1CCOCC1 (stereo unspecified)	-1	-2	-1	66*	9
O=C(O)CCC(=O)NC1CCCCCCC1	-4	11	-2	-5	100*
COCC(=O)Nc1cc(Cl)c(OC)cc1OC	nt	14	-1	nt	nt
CCCOc1ccc(C2C(C(=O)OC)=CN(CCOC)C=C2C(=O)OC)cc1	17*	-13	6.9*	-18	1
O=c1oc2ccccc2cc1-c1nc2c(s1)CCCC2	16*	17	17*	-6	-6
COc1cccc(OCCCOc2ccccc2C(C)C)c1	-1	-4	-3	-8	15
COc1cccc(C2C3=C(CCCC3=O)Nc3nc(-c4cc(OC)c(OC)c(OC)c4)nn32)c1 (stereo unspecified)	17*	2	1	-26	16
COc1ccccc1CCNCc1ccc(OC)c(OCc2ccccc2)c1	-5	18	-1	48*	10
O=C(Nc1ccc(S(=O)(=O)N2CCCCC2)cc1)c1ccc(CN2CCc3ccccc3C2)cc1	-4	19	-1	52*	0
CCc1cccc(C)c1NC(=O)CCCC(=O)O	-2	-16	-2	-12	-8
CC1(C)C2CCC1(C)C1(C2)NC(=O)c2ccccc2O1 (stereo unspecified)	nt	-1	0	nt	nt
SMILES	S1P2 ag	GALR2 blocker	GALR2 agonist	S1P2 blocker	F-actin modifier
N=c1c(C(=O)NCc2ccc(F)cc2)cc2c(=O)n3ccccc3nc2n1CCCN1CCOCC1	nt	-17	9.7*	nt	nt
COC(=O)c1[nH]c2cc(OC)ccc2c1NC(=O)CN1CCC(C(N)=O)(N2CCCCC2)CC1	-2	-5	-2	14	55*
Cc1ccc(S(=O)(=O)N2CC3(C)CN(S(=O)(=O)c4ccc(C)cc4)CC(C)(C2)C3O)cc1 (stereo unspecified)	nt	10	5.0*	nt	nt
COCCn1c(=NC(C)=O)sc2cc([N+](=O)[O-])ccc21	nt	1	6.2*	nt	nt
O=C(c1ccc(F)cc1)C(CN1CCOCC1)c1ccccc1 (stereo unspecified)	-13	32*	-1	28	-3
CCN1c2ccccc2-c2nc3ccccc3n2C1c1cccs1 (stereo unspecified)	nt	-3	1	nt	nt
S=C(NCc1ccccn1)Nc1ccc(Cl)c(Cl)c1	-5	1	-2	47*	-32
